Bioassay records (PubChem BioAssay)
Compounds with a hit are over-represented: about 7.1% of the library has one in this group of screens.
SW480 rerep: DNA re-replication induction in SW480 cells; SW480 DNA re-replication, Hoechst DNA content imaging, 48 h; Potency, µM (top dose mostly 46.1 µM), most hits filed as activators; 340,000 tested, 1.8% active; also: nearly all actives have a fitted effect of over 55% in size
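DNA re-replication was detected as more nuclei of elevated Hoechst intensity after 48 hr exposure to compound (23 nL pinned per well of 250 cells).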
AT treatment: candidate therapy for ataxia-telangiectasia. F2112 A-T fibroblasts, KAP-1 phosphorylation AlphaLISA; neocarzinostatin DNA damage 30 min before lysis. Potency, µM (doses to about 57.5 µM), actives largely listed as activators. 320,000 tested, 0.19% active; also: nearly all actives have a fitted effect of over 45% in size
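ATM-like activity read as KAP-1 phosphorylation via AlphaLISA donor/acceptor antibody pairs after lysis and 6 hr at 25C. Cells were ATM-null patient fibroblasts (F2112, hTERT), dosed 60 min, then exposed to the DSB inducer NCS for 30 min.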
p53 reactivator: re-activators of mutant p53 | H1299 p53-A138V BP100-luciferase reporter, luminescence, 24 h | Potency, µM (doses to about 92.2 µM), most hits filed as activators | 320,000 tested, 0.063% active | AID 504706; also: nearly all actives have a fitted effect of over 45% in size
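p53-null H1299 cells stably carrying temperature-sensitive p53-A138V and a BP100-luciferase reporter were pinned with compounds (4-point, 1:5 series) and held 24 hrs at 37 deg C. Luminescence was read 10 min after detection reagent.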
ELG1 repair inh: blocks ELG1-dependent DNA repair in HEK293T cells | HEK293T ELG1-luciferase reporter, luminescence, 16 h; DNA damage induced by 5-fluorouridine | Potency, µM (highest dose often 46.1 µM), usual class: inhibitors | 330,000 tested, 2.3% active; also: nearly all actives have a fitted effect of over 55% in size
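Cells (2,000 per well) received 5-fluorouridine plus test compound or DMSO and were incubated 16 hr at 37 °C, 5% CO2. Luciferase activity was read by luminescence 30 min after ONE-Glo addition; signal suppression marked inhibition of damage-induced ELG1 function.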
ELG1 genotoxic: genotoxicity induction in ELG1-luciferase HEK293T cells; 330,000 tested, 1.3% active; HEK293T ELG1-luciferase reporter, luminescence, 16 h; Potency, µM (top dose mostly 46 µM), actives largely listed as activators; also: nearly all actives have a fitted effect of over 60% in size
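Quantitative HTS format in 1536-well plates. HEK293T ELG1-luciferase reporter cells receive test compound and are incubated 16 hr at 37 °C, 5% CO2; ONE-Glo added, 30 min room temperature, then luminescence read.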
MCF10A rereplic: induces DNA re-replication in MCF 10a normal breast cells | MCF 10A DNA re-replication, Hoechst nuclear intensity, 48 h | Potency, µM (titrated, usually from 46.1 µM), most hits filed as activators | 350,000 tested, 2.9% active | AID 624296; also: nearly all actives have a fitted effect of over 50% in size
Hits are given with their value. Calls follow the shape of the dose curve; as a rule, active = well fitted curve in the direction sought with a large enough effect; inconclusive = small, poorly fitted or top-dose-only effect, or another doubt; inactive = no such curve, though single readings can be large; an effect the other way counts as inactive or inconclusive.

What do the screens show for `COc1cc(CNC(C)(C)CO)cc(Br)c1OCc1ccc(Cl)cc1Cl`?
SW480 rerep: inactive; AT treatment: inactive; p53 reactivator: inactive; ELG1 repair inh: inactive; ELG1 genotoxic: inactive; MCF10A rereplic: 18µM

How did N#Cc1ccc(C(=O)NNC(=O)c2ccncc2)cc1 do in these assays?
SW480 rerep: inconclusive; AT treatment: inactive; ELG1 repair inh: inactive; ELG1 genotoxic: inactive; MCF10A rereplic: inactive

How did COc1c(Cl)cccc1-c1cn2ccccc2n1 do in these assays?
SW480 rerep: inactive; AT treatment: inactive; p53 reactivator: inconclusive; ELG1 repair inh: inconclusive; ELG1 genotoxic: 4.11µM; MCF10A rereplic: inactive

Results for N/C(=N\c1nc2ccccc2o1)NC(=O)c1ccccc1NC(=O)c1ccccc1 ?
SW480 rerep: inactive; AT treatment: inactive; p53 reactivator: inactive; ELG1 repair inh: inconclusive; ELG1 genotoxic: inactive; MCF10A rereplic: inconclusive

What do the screens show for `O=C(Nc1cccnc1)c1cc(-c2ccccc2)on1`?
SW480 rerep: inactive; AT treatment: inactive; p53 reactivator: inactive; ELG1 repair inh: inactive; ELG1 genotoxic: inactive; MCF10A rereplic: inactive

How did Cc1ccc(-c2cc(-c3cccc(F)c3)n[nH]2)c(O)c1 do in these assays?
SW480 rerep: inactive; AT treatment: inactive; p53 reactivator: inconclusive; ELG1 repair inh: inconclusive; ELG1 genotoxic: inconclusive; MCF10A rereplic: inconclusive

How did CCOc1ccc(N2C(=O)CC(Sc3nc(C)cc(C)n3)C2=O)cc1 (stereo unspecified) do in these assays?
SW480 rerep: inactive; AT treatment: inactive; p53 reactivator: inactive; ELG1 repair inh: inactive; ELG1 genotoxic: inactive; MCF10A rereplic: inactive

Results for CCOC(=O)/C(C#N)=C/c1cn(CCOc2ccccc2)c2ccccc12 ?
SW480 rerep: inconclusive; AT treatment: inactive; p53 reactivator: inactive; ELG1 repair inh: inconclusive; ELG1 genotoxic: inactive; MCF10A rereplic: inconclusive

Results for CCN(CC)S(=O)(=O)c1cccc(NC(=O)CNc2cccc(S(=O)(=O)N3CCCC3)c2)c1 ?
SW480 rerep: inactive; AT treatment: inactive; p53 reactivator: inactive; ELG1 repair inh: 0.326µM; ELG1 genotoxic: inactive; MCF10A rereplic: inconclusive

How did Cc1ccccc1OCC(=O)N/N=C/c1ccc2c(c1)OCCO2 do in these assays?
SW480 rerep: inconclusive; AT treatment: inactive; p53 reactivator: inconclusive; ELG1 repair inh: inactive; ELG1 genotoxic: inactive; MCF10A rereplic: 12µM

How did CC(C)Cc1ccc(CN2CCCC(NC(=O)c3nn(C)c(=O)c4ccccc34)C2)cc1 (stereo unspecified) do in these assays?
SW480 rerep: inconclusive; AT treatment: inactive; ELG1 repair inh: inactive; ELG1 genotoxic: inactive; MCF10A rereplic: 21µM

Results for CCCCNc1ncnc2c1cnn2-c1ccccc1 ?
SW480 rerep: 6.51µM; AT treatment: inactive; p53 reactivator: inconclusive; ELG1 repair inh: inconclusive; ELG1 genotoxic: inconclusive; MCF10A rereplic: inconclusive

How did O=C(NCCN1CCOCC1)c1cc(-c2ccccc2)on1 do in these assays?
SW480 rerep: inactive; AT treatment: inactive; p53 reactivator: inactive; ELG1 repair inh: inconclusive; ELG1 genotoxic: 18µM; MCF10A rereplic: inactive

How did CCOC(=O)N1CCN(C(=O)COC(=O)c2ccccc2NCCO)CC1 do in these assays?
SW480 rerep: inactive; AT treatment: inconclusive; p53 reactivator: inactive; ELG1 repair inh: inactive; ELG1 genotoxic: inactive; MCF10A rereplic: inactive

What do the screens show for `CC(C)CCCC(C)NC(C)C` (stereo unspecified)?
SW480 rerep: inactive; MCF10A rereplic: inactive

Results for Nc1nn(-c2ccccc2)c(N)c1N=Nc1ccccc1F ?
SW480 rerep: 10µM; AT treatment: inactive; p53 reactivator: inconclusive; ELG1 repair inh: inconclusive; ELG1 genotoxic: inconclusive; MCF10A rereplic: 8.2µM

What do the screens show for `CCOc1ccc(C(=O)NCCc2ccccc2)cc1`?
SW480 rerep: inactive; p53 reactivator: inactive; ELG1 repair inh: inconclusive; ELG1 genotoxic: 0.58µM; MCF10A rereplic: inactive

How did C[C@H](NC(=O)c1nc[nH]c1C(=O)N[C@@H](CCCCN)C(=O)OC(C)(C)C)C(=O)OCc1ccccc1 do in these assays?
SW480 rerep: inactive; AT treatment: inactive; p53 reactivator: inactive; ELG1 repair inh: inactive; ELG1 genotoxic: inactive; MCF10A rereplic: inactive

How did Cc1ccc2cc3c(NC(=O)c4ccco4)nn(CC(C)C)c3nc2c1 do in these assays?
SW480 rerep: 9.2µM; AT treatment: inactive; p53 reactivator: inactive; ELG1 repair inh: inactive; ELG1 genotoxic: inactive; MCF10A rereplic: inconclusive

How did O=C(Cn1nnc(-c2ccc(F)cc2)n1)Nc1cccc(S(=O)(=O)N2CCCC2)c1 do in these assays?
SW480 rerep: inactive; AT treatment: inactive; p53 reactivator: inactive; ELG1 repair inh: inconclusive; ELG1 genotoxic: inactive; MCF10A rereplic: inactive

How did Cc1cc(C)c(CN2CCN(C(=O)Cn3cnc4c(NCc5ccccc5)ncnc43)CC2)c(C)c1 do in these assays?
SW480 rerep: inactive; AT treatment: inactive; p53 reactivator: inactive; ELG1 repair inh: 1µM; ELG1 genotoxic: inactive; MCF10A rereplic: inactive

How did O=C(COC(=O)CNS(=O)(=O)c1ccc(Cl)cc1)NC1CCCCC1 do in these assays?
SW480 rerep: inactive; AT treatment: inactive; p53 reactivator: inactive; ELG1 repair inh: inactive; ELG1 genotoxic: inactive; MCF10A rereplic: inactive

How did Cc1cccc(NC(=O)c2ccc3c(Cl)c4c(nc3c2)CCCC4)n1 do in these assays?
SW480 rerep: inactive; AT treatment: inactive; p53 reactivator: inconclusive; ELG1 repair inh: inconclusive; ELG1 genotoxic: 2.91µM; MCF10A rereplic: inactive

Results for CCN(Cc1ccc(OC)c(COC)c1)CC1CCCN(CCc2cccc(F)c2)C1 (stereo unspecified) ?
SW480 rerep: inconclusive; AT treatment: inactive; p53 reactivator: inactive; ELG1 repair inh: inactive; ELG1 genotoxic: inactive; MCF10A rereplic: 3.7µM

What do the screens show for `COc1ccccc1C(=O)NC(=S)Nc1ccc(N2CCN(C(=O)c3ccco3)CC2)cc1`?
SW480 rerep: inactive; AT treatment: inactive; p53 reactivator: inactive; ELG1 repair inh: 13µM; ELG1 genotoxic: inactive; MCF10A rereplic: inactive

How did Cc1ccccc1S(=O)(=O)Cc1ccc(C(=O)NCCCN2CCC(C)CC2)o1 do in these assays?
SW480 rerep: inactive; AT treatment: inactive; p53 reactivator: inactive; ELG1 repair inh: inactive; ELG1 genotoxic: inactive; MCF10A rereplic: inactive

What do the screens show for `Cc1ccccc1OCC(=O)NNC(=O)C1CCN(c2ncnc3sc(C)c(C)c23)CC1`?
SW480 rerep: inactive; AT treatment: inactive; p53 reactivator: inactive; ELG1 repair inh: 21µM; ELG1 genotoxic: inactive; MCF10A rereplic: inactive

What do the screens show for `CC(=O)Oc1ccc(C(=O)Nc2ccc(S(=O)(=O)NCC3CCCO3)cc2)cc1` (stereo unspecified)?
SW480 rerep: inactive; AT treatment: inactive; p53 reactivator: inactive; ELG1 repair inh: inactive; ELG1 genotoxic: inactive; MCF10A rereplic: inconclusive
